IL1B secr inh: blocks inflammasome-driven IL-1 beta release; THP-1 LPS/ATP IL-1B secretion, AlphaLISA, 16 h; stronger effect = lower value; activity change, % at 57.5 µM; actives 4.7% (n = 360,000); AID 743279; in the data active = activity change below about -50%; inconclusive = mostly about -30% to -49%; note: % is set by controls: 0 for no effect and ±100 for the full control effect
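Secreted IL-1B measured by AlphaLISA bead assay after 16 h compound exposure of THP-1 cells; compounds (final up to 57.5 uM) added 1 h before LPS (250 ng/mL) and ATP (1.25 mM) stimulation; lower signal means less secretion.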
HepG2 tox: kills HepG2 cells in TGF-b inhibitor counter-screen. Potency, µM (series often up to 46.1 µM), for the others: at the top dose activity change, negative = cytotoxicity, most hits filed as cytotoxic. HepG2 CAGA-GFP viability, ATP luminescence, 18 h. actives 0.76% (n = 410,000). AID 588856; note: potency is the fitted concentration of half-maximal effect
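HepG2 CAGA-GFP cells (1000/well, DMEM with 1% FBS) received compound, then TGF-beta at 500 pg/mL final, and were incubated 18 hours at 37 degrees C. Viability was read by CellTiter-Glo luminescence. Media-only wells were set as complete cell-killing and DMSO as no toxicity.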
TGFb inhibitor: TGF-b pathway inhibition. HepG2 CAGA-GFP TGF-b/SMAD3 reporter, GFP fluorescence, 18 h; TGF-beta stimulated, 500 pg/mL final. Potency, µM (top dose mostly 46.1 µM), for inactives: at the highest dose activity, negative = inhibition, usual class: inhibitors. actives 1.2% (n = 410,000). AID 588855; note: potency is the fitted concentration of half-maximal effect; % is set by controls: 0 for no effect and ±100 for the full control effect; nearly all actives have a fitted effect of over 65% in size
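GFP signal (ex488/em500-530) from TGF-beta-stimulated HEPG2 CAGA-GFP cells, 500 pg/mL final, 18 h at 37 degrees C in DMEM plus 1% FBS, normalized to unstimulated and DMSO-stimulated controls.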
TDP1 inh: inhibitors of human tyrosyl-DNA phosphodiesterase TDP1 | recombinant TDP1, AlphaScreen DNA substrate cleavage | actives 0.28% (n = 350,000) | Potency, µM (titrated, usually from 130 µM), for inactives: at the highest dose activity change, negative = inhibition, hits mostly inhibitors | Q9NUW8 | AID 485290; note: potency is the fitted concentration of half-maximal effect; % is set by controls: 0 for no effect and ±100 for the full control effect; nearly all actives have a fitted effect of over 40% in size
Target sequence (Q9NUW8 whole entry, looked up): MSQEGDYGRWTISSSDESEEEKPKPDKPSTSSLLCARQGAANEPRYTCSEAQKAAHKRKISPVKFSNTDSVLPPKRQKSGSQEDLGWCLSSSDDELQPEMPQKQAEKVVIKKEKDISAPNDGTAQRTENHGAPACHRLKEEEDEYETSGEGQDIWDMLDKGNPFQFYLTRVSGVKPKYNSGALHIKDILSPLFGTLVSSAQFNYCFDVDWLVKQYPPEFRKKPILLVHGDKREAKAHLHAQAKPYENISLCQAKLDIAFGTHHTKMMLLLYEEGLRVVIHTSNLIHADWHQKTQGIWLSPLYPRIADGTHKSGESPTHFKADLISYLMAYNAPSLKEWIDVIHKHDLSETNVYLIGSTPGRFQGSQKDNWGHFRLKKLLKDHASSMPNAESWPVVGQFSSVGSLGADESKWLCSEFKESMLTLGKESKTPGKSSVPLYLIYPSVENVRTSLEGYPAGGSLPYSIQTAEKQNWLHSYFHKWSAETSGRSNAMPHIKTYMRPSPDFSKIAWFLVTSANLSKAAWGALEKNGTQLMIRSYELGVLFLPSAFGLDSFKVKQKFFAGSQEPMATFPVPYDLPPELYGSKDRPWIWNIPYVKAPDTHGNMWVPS
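Here, a 5' biotin and 3' phosphotyrosine-FITC DNA oligonucleotide reports Tdp1 activity: intact substrate bridges AlphaScreen beads, while cleavage leaves a 3' phosphate and drops signal. All incubations at room temperature.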
DT40 TDP1 no CPT: qHTS for Inhibitors of human tyrosyl-DNA phosphodiesterase 1 (TDP1): qHTS in cells in absence of CPT; DT40 Tdp1-/- hTDP1 cells, no CPT, ATP luminescence, 48 h; Potency, µM (doses to about 46.2 µM), inactives show top-dose activity change, negative = growth inhibition, actives largely listed as inhibitors; actives 15% (n = 420,000); note: potency is the fitted concentration of half-maximal effect; % is set by controls: 0 for no effect and ±100 for the full control effect; nearly all actives have a fitted effect of over 55% in size
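Chicken DT40 Tdp1-/- cells stably complemented with human TDP1 were seeded at 400 cells/well with DMSO in place of 20 nM camptothecin. After compound pinning, cells grew at least 48 hr at 37 °C; viability read by CellTiter-Glo luminescence.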
TDP1 cell CPT: growth inhibition of DT40 Tdp1-/-;hTDP1 cells with camptothecin (screen for TDP1 inhibitors). AID 686979. Potency, µM (titrated, usually from 46.2 µM), for inactives: at the top dose activity change, negative = growth inhibition, actives largely listed as inhibitors. chicken DT40 Tdp1-/-;hTDP1 cells + 20 nM CPT, ATP luminescence, 48 h. actives 12% (n = 420,000); note: potency is the fitted concentration of half-maximal effect; % is set by controls: 0 for no effect and ±100 for the full control effect; nearly all actives have a fitted effect of over 55% in size
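Chicken DT40 Tdp1-/- cells stably complemented with human TDP1 were seeded at 400 cells/well in medium containing 20 nM camptothecin, exposed to pin-transferred compounds, and grown at 37 °C for at least 48 hr. Viability was read as ATP luminescence.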
An asterisk follows results filed as active; u = inconclusive; x = no result given; ! = not confirmed by another sample; [ ] = remark or other dose. The list is not random: actives were taken first. Their share in the collection is about 19%. Unless noted, calls come from the whole dose curve; as a rule, active = well fitted curve in the direction sought with a large enough effect; inconclusive = small, poorly fitted or top-dose-only effect, or another doubt; inactive = no such curve, though single readings can be large; an effect the other way counts as inactive or inconclusive.

SMILES	IL1B secr inh	HepG2 tox	TGFb inhibitor	TDP1 inh	DT40 TDP1 no CPT	TDP1 cell CPT
CN(C(=O)COC(=O)c1ccc(Cl)c(S(=O)(=O)N2CCCCC2)c1)C1(C#N)CCCCC1	11	4%	3%	1%	u	-3%
C=CCOc1ccc(CN(C)C(=O)c2ccc(CNS(=O)(=O)c3ccc(C)c(C)c3)cc2)cc1	-55*	-17%	u	0%	21µM*	u
Cc1ccc(S(=O)(=O)Nc2cccc3ncccc23)s1	-112*	0%	u	4%	1µM*	0.92µM*
CCOC(=O)c1c(C)c(C)n(Cc2cccc(OC)c2OC)c1C	-11	0%	u	5%	23µM*	u
NC(=O)CSc1nc(C23CC4CC(CC(C4)C2)C3)nc2ccccc12	u	2%	-22%	1%	26µM*	u
CC(=O)c1cc(C#N)c(N2CCN(c3ccccc3)CC2)nc1C	-16	-3%	0%	x	-20%	-26%
COc1ccc(OCC(=O)NCc2ccc3c(c2)CCN3C(=O)c2ccc(F)cc2)cc1	x	-27%	u	0%	u	-29%
O=C(COc1ccccc1-c1ccccc1)N/N=C/c1ccc2ccccc2c1	20	-55%	7.1µM*	-1%	0.92µM*	1.2µM*
CCOc1ccccc1C(=O)Nc1nn[nH]n1	12	-4%	5%	4%	-17%	9%
CCOC(=O)c1cc2c(=O)n3ccccc3nc2n(C)c1=NC(=O)c1cc2ccccc2o1	x	-14%	-3%	0%	-14%	-24%
COc1ccc(Cl)cc1NC(=O)N1CCC(CN2CCCCCC2)CC1	x	0%	16%	-1%	u	u
Cc1cc(SCC(=O)Nc2ccc(O)cc2)n2nc(C)c(-c3ccccc3)c2n1	-80*	15%	-28%	2%	u	u
CCOC(=O)c1c(C)nc2sc3c(c2c1-c1ccc(OC)cc1)NC(c1ccc(OC)cc1)NC3=O (centres undefined)	9	0%	8%	2%	13µM*	u
O=C(c1[nH]c(C(F)(F)F)nc1-c1ccccc1)N1CCN(c2ccccc2)CC1	26	-48%	u	x	4.1µM*	4.6µM*
Cc1nn(-c2ccccc2)c2sc(C(=O)N(CC(=O)NC3CCCC3)Cc3ccco3)cc12	u	0%	51%	-2%	16µM*	u
O=C(OC1CCCCC1)c1ccc(NC(=O)C2CCCCC2)cc1	-25	-19%	u	-4%	21µM*	u
CC(C(=O)Nc1ccccc1)C(=O)Nc1ccccc1	-5	17%	16%	x	5%	-1%
COc1ccc(NC(=O)CN(C)C(=O)COc2ccccc2Cc2ccccc2)cc1	-3	-30%	u	0%	18µM*	26µM*
CCC(C)NC(=O)C1c2ccccc2C(=O)N(c2ccc(OC)cc2)C1c1ccc(OC)cc1 (centres undefined)	38	-23%	-3%	0%	21µM*	u
CCOc1ccc(/C=C2\SC(=S)N(CC(=O)N(CCO)C(C)(C)C)C2=O)cc1	-123*	11%	2%	5%	u	u
COc1ccc(Cl)cc1NC(=O)CCS(=O)(=O)c1cccc2nonc12	x	-30%	0%	6%	u	u
COn1c(-c2ccccc2)nc2c1CCc1c-2no[n+]1[O-]	-63*	1%	10%	-1%	u	u
S=C1SCN(Cc2ccccn2)CN1Cc1ccco1	0	-40%	u	-2%	5.8µM*	6.5µM*
Cc1ccccc1C(=O)Nc1nc2c(s1)CC(C(C)(C)C)CC2 (centres undefined)	x	7%	-20%	3%	12µM*	16µM*

Source: PubChem (National Center for Advancing Translational Sciences (NCATS))
